# Test results as given in the supplement of paper PMC12282887.
# ± gives the standard deviation of the averaged measurements.
# System: E. coli BW25113 marRABp lux reporter
# Assay: promoter activity interaction Z-score (Lux/OD deviation from empty-vector control); higher = stronger promoter induction by the compound
# Procedure: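 E. coli BW25113 (wild type or ΔmarA/ΔsoxS/Δrob) carrying pTU175 luxCDABE promoter reporters was grown in LB in 384-well plates at 37°C with each of 94 compounds at 4 two-fold concentrations, in biological duplicates. Luminescence and OD600 were read every 30 min for 12 h and integrated as AUC over 8 h (0-8 h WT, 1-9 h mutants). Lux AUC was divided by OD AUC; the interaction score is the residual of a Huber robust fit of each promoter against the empty-vector control, then Z-transformed per promoter.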
smiles,measurement,setting,value
O=C1CN(/N=C/c2ccc([N+](=O)[O-])o2)C(=O)N1 [Nitrofurantoin],promoter activity interaction Z-score,"0.45 µg/ml, genetic background: wild type",0.183 ± 0.32
same,promoter activity interaction Z-score,"0.45 µg/ml, genetic background: ΔmarA",0.105 ± 0.23
same,promoter activity interaction Z-score,"0.45 µg/ml, genetic background: Δrob",0.131 ± 0.13
same,promoter activity interaction Z-score,"0.45 µg/ml, genetic background: ΔsoxS",0.198 ± 0.24
same,promoter activity interaction Z-score,"0.89 µg/ml, genetic background: wild type",0.503 ± 0.047
same,promoter activity interaction Z-score,"0.89 µg/ml, genetic background: ΔmarA",0.249 ± 0.27
same,promoter activity interaction Z-score,"0.89 µg/ml, genetic background: Δrob",0.252 ± 0.052
same,promoter activity interaction Z-score,"0.89 µg/ml, genetic background: ΔsoxS",0.0792 ± 0.11
same,promoter activity interaction Z-score,"1.8 µg/ml, genetic background: wild type",1.04 ± 0.38
same,promoter activity interaction Z-score,"1.8 µg/ml, genetic background: ΔmarA",0.658 ± 0.16
same,promoter activity interaction Z-score,"1.8 µg/ml, genetic background: Δrob",1.16 ± 0.11
same,promoter activity interaction Z-score,"1.8 µg/ml, genetic background: ΔsoxS",0.447 ± 0.016
same,promoter activity interaction Z-score,"3.6 µg/ml, genetic background: wild type",7.36 ± 0.64
same,promoter activity interaction Z-score,"3.6 µg/ml, genetic background: ΔmarA",4.45 ± 1.7
same,promoter activity interaction Z-score,"3.6 µg/ml, genetic background: Δrob",12.8 ± 0.43
same,promoter activity interaction Z-score,"3.6 µg/ml, genetic background: ΔsoxS",12.2
NC1CONC1=O (stereo not drawn) [Cycloserine D],promoter activity interaction Z-score,"1 µg/ml, genetic background: wild type",-0.0783 ± 0.12
same,promoter activity interaction Z-score,"1 µg/ml, genetic background: ΔmarA",-0.137 ± 0.057
same,promoter activity interaction Z-score,"1 µg/ml, genetic background: Δrob",-0.172 ± 0.25
same,promoter activity interaction Z-score,"1 µg/ml, genetic background: ΔsoxS",-0.158 ± 0.078
same,promoter activity interaction Z-score,"1.9 µg/ml, genetic background: wild type",-0.121 ± 0.15
same,promoter activity interaction Z-score,"1.9 µg/ml, genetic background: ΔmarA",0.00534 ± 0.14
same,promoter activity interaction Z-score,"1.9 µg/ml, genetic background: Δrob",-0.0886 ± 0.21
same,promoter activity interaction Z-score,"1.9 µg/ml, genetic background: ΔsoxS",0.0634 ± 0.045
same,promoter activity interaction Z-score,"3.8 µg/ml, genetic background: wild type",-0.109 ± 0.06
same,promoter activity interaction Z-score,"3.8 µg/ml, genetic background: ΔmarA",-0.119 ± 0.032
same,promoter activity interaction Z-score,"3.8 µg/ml, genetic background: Δrob",-0.11 ± 0.062
same,promoter activity interaction Z-score,"3.8 µg/ml, genetic background: ΔsoxS",-0.153 ± 0.013
same,promoter activity interaction Z-score,"7.7 µg/ml, genetic background: wild type",-0.273 ± 0.016
same,promoter activity interaction Z-score,"7.7 µg/ml, genetic background: ΔmarA",-0.299 ± 0.099
same,promoter activity interaction Z-score,"7.7 µg/ml, genetic background: Δrob",0.163 ± 0.27
same,promoter activity interaction Z-score,"7.7 µg/ml, genetic background: ΔsoxS",-0.0525 ± 0.2
Nc1ccn(C[C@@H](CO)OCP(=O)(O)O)c(=O)n1 [Cidofovir],promoter activity interaction Z-score,"17.4 µg/ml, genetic background: wild type",-0.0416 ± 0.17
same,promoter activity interaction Z-score,"17.4 µg/ml, genetic background: ΔmarA",-0.106 ± 0.11
same,promoter activity interaction Z-score,"17.4 µg/ml, genetic background: Δrob",-0.0241 ± 0.025
same,promoter activity interaction Z-score,"17.4 µg/ml, genetic background: ΔsoxS",0.0975 ± 0.049
same,promoter activity interaction Z-score,"34.9 µg/ml, genetic background: wild type",0.263 ± 0.48
same,promoter activity interaction Z-score,"34.9 µg/ml, genetic background: ΔmarA",-0.336 ± 0.093
same,promoter activity interaction Z-score,"34.9 µg/ml, genetic background: Δrob",0.0475 ± 0.0048
same,promoter activity interaction Z-score,"34.9 µg/ml, genetic background: ΔsoxS",-0.0388 ± 0.24
same,promoter activity interaction Z-score,"69.8 µg/ml, genetic background: wild type",-0.235 ± 0.23
same,promoter activity interaction Z-score,"69.8 µg/ml, genetic background: ΔmarA",-0.157 ± 0.23
same,promoter activity interaction Z-score,"69.8 µg/ml, genetic background: Δrob",-0.0863 ± 0.087
same,promoter activity interaction Z-score,"69.8 µg/ml, genetic background: ΔsoxS",0.0268 ± 0.12
same,promoter activity interaction Z-score,"139.6 µg/ml, genetic background: wild type",0.0629 ± 0.086
same,promoter activity interaction Z-score,"139.6 µg/ml, genetic background: ΔmarA",-0.277 ± 0.08
same,promoter activity interaction Z-score,"139.6 µg/ml, genetic background: Δrob",0.278 ± 0.14
same,promoter activity interaction Z-score,"139.6 µg/ml, genetic background: ΔsoxS",0.18 ± 0.28
